Assay in all cases: PBM binding z-score (relative to random genomic background probes); higher = stronger binding; sequences stand for … in GC…GCGATTGACAGCGTAGAATGAAGG
The subject of test [1] is FXR:RXRa (NR concentration 270 nM, RXRa partner concentration 90 nM). Summed up:
(§1)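 For binding z-scores, the reference was random background probes on custom Agilent 4×180K protein-binding microarrays. These arrays were incubated 1 h with ligand-free nuclear receptor dimers in PBS pH 7.4, 2% milk, 0.02% Triton X-100, 1 mM DTT, 0.2 mg/mL BSA and 0.4 mg/ml salmon testes DNA. Fluorescence was scanned after antibody detection of each partner (one per run) and regression-normalized.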

For test [2], the system named is LXRa:RXRa (NR concentration 270 nM, RXRa partner concentration 90 nM). The method in brief:
as §1

Test [3] relates to LXRa homodimer (NR concentration 270 nM). Summed up: as §1
Test [4] has as its system LXRb:RXRa (NR concentration 270 nM, RXRa partner concentration 90 nM). Summed up:
as §1

For test [5], the system named is LXRb homodimer (NR concentration 270 nM). The method in brief: as §1
The subject of test [6] is PPARa:RXRa (NR concentration 270 nM, RXRa partner concentration 90 nM). Summed up: as §1
The test system of test [7] is PPARg:RXRa (NR concentration 180 nM, RXRa partner concentration 90 nM). Summed up:
as §1

The subject of test [8] is PPARg:RXRa 270nM:90nM, anti-RXR (NR concentration 270 nM, RXRa partner concentration 90 nM). The method in brief: as §1
The subject of test [9] is PPARg:RXRa 30nM:10nM, anti-RXR (NR concentration 30 nM, RXRa partner concentration 10 nM). The method in brief:
as §1

Test [10] has as its system PPARg:RXRa 90nM:30nM, anti-RXR (NR concentration 90 nM, RXRa partner concentration 30 nM). The method in brief: as §1

As for CCTTACGTGTCAAGGTTATAGCACGGGTGGTACG, the PBM binding z-score is 0.976 in [1]; 0.929 in test [2]; 0.288 in test [3]; 0.638 in [4]; 0.609 in test [5]; 1.36 in test [6]. Also, the PBM binding z-score came to 0.992 in test [7], 0.8 in test [8], 0.3 in [9] and 0.364 in test [10].
TCTCGGAGGACACGAAGGTCGGAGCTTTCCAGAG: the PBM binding z-score was 0.628 in test [1]; -0.0853 in [2]; -0.898 in [3]; -0.334 in [4]; -1.43 in test [5]; 0.339 in [6]. For the same sequence, the PBM binding z-score is -0.0942 in test [7], 1.17 in test [8], 1.87 in [9] and 1.67 in test [10].
Regarding AGAATGAGGTTAATAAGATCAGGGAATTGCGGTC, the PBM binding z-score in test [1] amounted to 1.38; in test [2], 1.15; in [3], 0.213; in [4], 1.24; in [5], 0.00596; in test [6] it was 2.74. Moreover, the PBM binding z-score in test [7] is 1.75; in [8] it was 2.22; in test [9], 0.516; in test [10] it was 1.58.
For CATACAGGGGCAGCTAGGCCAGAGTAGGGACGGC, the PBM binding z-score in test [1] is -0.362; in test [2] it was -0.459; in [3], -0.661; in test [4], -0.557; in test [5], -0.608; in [6] it was -0.483. The PBM binding z-score in test [7] is 0.23; in test [8], -0.457; in test [9], -0.311; in test [10] it was -0.744.
AGAATGAGGCTATTAAGATCAGGGAATTGCGGTC: the PBM binding z-score was -0.289 in test [1]; -0.438 in test [2]; -0.31 in test [3]; -0.728 in test [4]; -0.68 in [5]; -0.226 in test [6]. Further, the PBM binding z-score was 0.441 in test [7], -0.417 in test [8], -0.0887 in test [9] and -0.313 in test [10].
In the case of ATATGCAGGTTAAGGGTCATTCAGGTTGGTTCGC, the PBM binding z-score in test [1] was 5.08; in test [2] it was 4.8; in [3] it was 3.05; in test [4], 4.56; in test [5], 1.17; in [6] it was 5.84. The PBM binding z-score in test [7] was found to be 9.18; in [8] it was 7.85; in [9], 8.36; in test [10] it was 8.7.
As to GGAACGAGGGCATTTGAGTTGATAGCATGGCGAT, the PBM binding z-score in [1] is 1.31; in [2], 1.6; in test [3] it was -0.156; in test [4] it was 0.482; in test [5], -0.207; in test [6] it was 1.65. Further, the PBM binding z-score was 0.939 in test [7], 0.641 in test [8], -0.0141 in test [9] and 0.257 in test [10].
As to CCTTCCGGGTCACTGACAGGTTATAGCATTTGGA, the PBM binding z-score in test [1] is 4.43; in test [2] it was 3.92; in test [3], 0.31; in test [4], 3.22; in test [5] it was 0.12; in test [6], 5.01. Moreover, the PBM binding z-score was 4.96 in test [7], 5.08 in test [8], 1.75 in [9] and 3.7 in test [10].
Consider GGCACGAGGGCATTCGAGTTGATAGCATGGCGAT, for which the PBM binding z-score in [1] is 1.22; in test [2], 1.79; in test [3] it was -0.515; in test [4], 0.139; in [5] it was -1.26; in test [6], 0.942. Further, the PBM binding z-score in test [7] is 0.663; in test [8], 0.216; in [9], -0.477; in test [10], -0.229.
As to TCATATAGGTAAACAGGTGAAGGTCCGTAAGTTA, the PBM binding z-score is 0.526 in test [1]; 0.84 in test [2]; 0.00797 in test [3]; 0.841 in test [4]; -0.136 in test [5]; 2.21 in test [6]. Further, the PBM binding z-score was determined as 2.67 in test [7], 3.2 in [8], 4.31 in test [9] and 3.46 in test [10].
In the case of TCGAGTAGGTTACCAATGGGGCATTCCGCTTTCT, the PBM binding z-score in [1] is 0.135; in test [2], 1.46; in test [3] it was -0.855; in test [4] it was 0.838; in [5], -1.11; in [6], 1.01. The PBM binding z-score in [7] is -0.123; in test [8], 1.1; in test [9], 1.11; in test [10], 0.974.
As for TAGCCTAGGTCAGTCAGGGGCCAGTATAGAAAGC, the PBM binding z-score was 1.42 in test [1]; 0.48 in [2]; -0.418 in [3]; 0.85 in test [4]; -0.405 in test [5]; 1.46 in test [6]. Besides, the PBM binding z-score was 0.583 in test [7], 1.04 in test [8], -0.0718 in test [9] and 0.829 in [10].

(Values after the supplement of paper PMC6555819.)
